Test results reported in PubChem BioAssay AID1203 (The Scripps Research Institute Molecular Screening Center, 2008).
Out of some 200,000 compounds screened, about 80 (0.04%) were called active.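 How the source made its calls: active means activation above the mean across all tested compounds plus 3 SD, cutoff set per campaign (cut at about 5.5% in these data); inactive means the rest.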 Only a selection was taken, and actives are over-represented in it overall.

test: Hsp70 promoter-driven reporter induction – cell-based, HeLa, Hsp70 promoter luciferase, luminescence, 10 µM, primary screen (AID 1203); settings: at 10 µM, stronger effect = higher value, scaled: vehicle 0, proteasome-inhibitor control 100%;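 further: 100% = MG132 at 30 µM as the positive control and 0% = DMSO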

activation, inactive:
CSCCC(NC(=O)COc1ccccc1)C(=O)Nc1ccc(C)cc1 (centres undefined) -0.22%
CC(NC(=S)Nc1ccc(OC(F)F)cc1)c1ccc(F)cc1 (centres undefined) -0.29%
N#Cc1c(-c2ccc(F)cc2)nc(-c2ccccc2)[nH]c1=O -0.14%
CCOC(=O)NN1C(=O)c2ccccc2NC1c1cccc(O)c1 (centres undefined) -0.06%
Fc1cccc(Cc2noc(CN3CCN(c4cnccn4)CC3)n2)c1 0.1%
CC(C)C(=O)Nc1c(O)c2ccccc2[nH]c1=O -0.15%
COc1ccc(CCNC(=O)CSc2nnc3ccc(-c4ccncc4)nn23)cc1 -0.16%
Cc1nnc(SCC(=O)NNC(=O)c2ccc(Cl)cc2)n1CC1CCCO1 (centres undefined) -0.36%
O=C(CO/N=C/c1ccc(OC(F)F)cc1)NCc1ccc(F)cc1 0.12%
Cc1ccccc1NC(=O)Cn1c(=O)n(CC2CCCO2)c(=O)c2ccccc21 (centres undefined) -0.17%
N#C/C(=C/c1ccc(N2CCOCC2)o1)C(=O)N1CCOCC1 -0.09%
O=C(CCCN1C(=O)/C(=C/c2ccccc2)SC1=S)Nc1ccc(O)cc1 -0.12%
Cc1cc(C)c2[nH]c(=O)c(CN(Cc3ccccc3)C(=S)NCCCN(C)C)cc2c1 -0.22%
CCCN(CC1COc2ccccc2O1)C(=S)Nc1ccc(C)cc1 (centres undefined) -0.24%
CN1CCN(C(=O)CCc2nc(-c3ccc(Cl)cc3)no2)CC1 -0.33%
COc1ccc2c(c1)CCC/C2=N\OC(=O)c1ccccc1F 0.09%
COCC(C)n1c(SCc2ccc(C(=O)OC)o2)nc2ccccc2c1=O (centres undefined) -0.28%
CC(OC(=O)c1ccccc1OCc1ccc(Cl)cc1)C(N)=O (centres undefined) -0.14%
CCOCCCNC(=O)C(NC(=O)c1ccccc1O)c1ccccc1 (centres undefined) -0.12%
CC(=C/c1ccccc1)/C=N/NC(=O)c1cc(C)oc1C 0%
Cc1cccc(NC(=O)Cn2c(=O)n(Cc3ccccc3)c(=O)c3c(C)c(C)sc32)c1 -0.2%
CC(=O)Nc1ccc(OCC(=O)NCc2ccc(C)cc2)cc1 -0.17%
O=C(Nc1ccccc1F)c1ccccc1-c1ccc(C(F)(F)F)cc1 -0.36%
O=C(CCC(=O)c1cccs1)NC1CCCCCC1 -0.2%
O=[N+]([O-])c1cccc(C2=NCCS2)c1 -0.29%
CC(C)(C)NCCCOc1ccc(Cl)cc1C(C)(C)C -0.26%
Cc1ccccc1N1C(=O)C(Oc2ccc(Cl)cc2)C1CNCC1CCCO1 (centres undefined) -0.08%
COc1ccccc1C(=O)CSc1cccc[n+]1[O-] 0.19%
OCCC1CN(Cc2cnc(-c3ccccc3)s2)CCN1CCc1ccccc1 (centres undefined) 0.55%
Cc1ccc(CN2CCN(Cc3cccc(C)n3)CC2CCO)cc1 (centres undefined) 0.01%
COC(=O)C1=CN(Cc2ccc(OC)c(OC)c2)C=C(C(=O)OC)C1c1cccs1 -0.18%
CC(C)(C)NC(=O)Cn1cnc2cc([N+](=O)[O-])ccc2c1=O 0.46%
CCOc1ccc(NC(=O)C2CC(=O)N=C(N)S2)cc1 (centres undefined) -0.33%
CCOC(=O)c1c(NC(=S)NC(=O)/C=C/c2cccs2)sc(C)c1C -0.28%
Cc1ccc(N(Cc2cc3ccccc3[nH]c2=O)C(=O)c2cccs2)cc1 -0.18%
CN1CCN(c2nc(Nc3ccc(O)cc3)nc3ccccc23)CC1 -0.02%
CCOC(=O)CSc1ccccn1 2.15%
COCC(C)n1c(C)cc(C(=O)CSc2cc(C)c3ccccc3n2)c1C (centres undefined) -0.27%
COCCNC(=S)N(Cc1cccnc1)Cc1ccc(OC)c(OC)c1 -0.35%
CCCC1NC(=S)NC(C)=C1C(C)=O (centres undefined) -0.09%
Cc1cccc(NC(=S)Nc2ccc3cn[nH]c3c2)c1 -0.39%
COc1ccc(N(CC(=O)Nc2ccc(C)cc2C)S(=O)(=O)c2ccccc2[N+](=O)[O-])c(OC)c1 -0.09%
CC(Oc1ccccc1)C(=O)NN1Cc2ccccc2C1=N (centres undefined) -0.3%
Cc1cc(C)n(CC(=O)Nc2ccc([N+](=O)[O-])cc2)n1 -0.28%
Fc1ccccc1CNC(=S)Nc1ccc(Cl)cc1 -0.2%
CCC(=O)c1ccc(OCC(O)Cn2nc(C)c(C(C)=O)c2C)cc1 (centres undefined) 0%
COc1ccc(/C=C/C(=O)Nc2ccc(C34CC5CC(CC(O)(C5)C3)C4)cc2)cc1OC 0.8%
CCSC1=NCCN1S(=O)(=O)c1ccc(F)cc1 -0.26%
COc1ccc(C2CC(c3cccs3)=NN2C(=O)CSc2nnc(N)s2)cc1OC (centres undefined) -0.12%
CC(C)NC(=O)NC(=O)CSc1nnc(-c2ccccc2F)n1N 0.03%
CCC(=O)OCc1c(C(F)(F)F)nn(C)c1Oc1cccc(C(F)(F)F)c1 -0.27%
O=C(COc1ccc(Cl)cc1[N+](=O)[O-])N1CCCCC1 0.04%
COc1ccc(CC(=O)Nc2cc(S(=O)(=O)N3CCCCC3)ccc2N2CCN(C)CC2)cc1 -0.39%
Cc1cc(C(=O)NNC(=O)c2cccc(S(=O)(=O)N3CCOCC3)c2)c2ccccc2n1 -0.21%
OCCC1CN(Cc2ccccc2-c2ccco2)CCN1Cc1ccsc1 (centres undefined) -0.08%
Cc1ccc(NC(=S)N(CCCN2CCCC2)Cc2cccn2Cc2ccc(Cl)cc2)cc1 0.2%
Cc1cc(C)cc(NC(=O)c2cccc(NC(=O)C3C4CC5OC(=O)C3C5C4)c2)c1 (centres undefined) 0.09%
CCOc1ccc(C(CC(=O)O)n2cnnn2)cc1OC (centres undefined) -0.16%

activation, active:
O=C(Nc1ccccc1Cl)/C(Cl)=C(\Cl)S(=O)c1ccccc1 (centres undefined) 26.1%
